In all, about 53,000 sequences went through this assay and about 3,700 (7%) were called active. This excerpt belongs to a sample that is enriched for actives. Unmarked numbers belong to inactive results.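 The calls were made as follows: active = gene knockdowns whose robust z-score for IL-1 alpha signal is at least 2 or at most -2, so actives lie on both sides; inactive = the rest.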
Test: Components of the Cytosolic LPS Sensing Pathway: Gene Identification via Genome-wide siRNA Screen
Conditions: RAW264.7 macrophages, IL-1a HTRF, actives lie on both sides, screened at 100 nM (by protocol), cells primed 5 h with Pam3CSK4 first
From the text: Non-canonical inflammasome activation by cytosolic LPS is a critical component of the host response to Gram-negative bacterial infection, however we lack a comprehensive understanding of the cellular processes that control this pathway. Here we describe a genome-wide siRNA screen to identify genes regulating the mouse macrophage IL-1 alpha response to cytosolic LPS.
RAW264.7 cells were maintained in complete DMEM media, comprising DMEM with 4.5 g/L glucose, 10% FBS (Gemini Bio-Products, West Sacramento, CA), 2 mM Glutamine (Lonza) and 20 mM HEPES (Lonza), hereafter complete DMEM.
The RNAi screen was conducted in 384-well format using the Ambion Silencer Mouse Genome siRNA Library (#4391425), which consists of three unique, nonoverlapping, nonpooled siRNAs for each of 17,000 gene targets. siRNA reagents ([…]) were stamped into 384-well white flat-bottom microplates (Corning, 3570) using a Velocity11 VPrep liquid handling system (Agilent) integrated into a BioCel robotic platform (Agilent) in columns 1-22, leaving columns 23-24 empty for negative (Ambion, Negative control #1) and positive (mouse Casp4) controls, respectively. The median value of each plate's negative control column was used to normalize sample wells, and the positive control was used to assess transfection efficiency and assay performance.
Lipofectamine RNAiMAX Transfection Reagent ([…]; Invitrogen) was added in […] serum-free, antibiotic-free media to plate wells using a Thermo Scientific Matrix WellMate and Microplate Stacker. Plates were incubated for 45 min at room temperature to allow for the sufficient formation of siRNA-lipid complexes. Cells were seeded at a density of 1x10^4 cells per well in 20 microL media containing 20% (vol/vol) FBS without antibiotics. The final concentration of siRNA in each well was 100 nM. Cells were cultured for 48h at 37 degrees C in 5% CO2 before addition of […] of TLR ligand Pam3CSK4 for 5 hours. The medium was then removed, replaced with […] growth media and cell were transfected with […] of LipidA and TransIT-TKO (Mirus) for 24 hour. At the end of the LipidA treatment, […] of supernatant was transferred to a 384 Greiner Bio-one non-binding low volume plate and […] of IL-1a HTRF reagent (Cisbio, 62MIL1APEH) was added and incubated at room temperature overnight. The plates were read on an EnVision plate reader (PerkinElmer). Cell viability was measured by adding 20ul Cell Titer Glo to the original plate and running a luminescence read on the EnVision. The quantified IL-1a signal for each siRNA gene-targeted well was divided by the median of the negative control wells and multiplied by 100 to achieve a negative control normalized value for each well/siRNA. This normalized value was then used to generate a robust z-score by first taking the log of each value and then by subtracting the median and dividing by the […].

Row | Sequence | z-score
1 | CCAAAAAGAUUUGGAUCUCTT against Nr2f6 | 0.142
2 | GGUUAGUAUGUAGCUCCCATT against Olfr982 | -0.401
3 | GGCCCUCAAAAAUCACGAGTT against Ehd1 | 1.11
4 | GCUGUUUUGAGGAGCCUUCTT against Zfp410 | -0.962
5 | GGAGUUGAUAAUAUGGUGGTT against Uck1 | 0.712
6 | CCUUACCAAUGUUCAUUUATT against Skint7 | -0.32
7 | GGCUGUCUUCAUCUUAGAUTT against Copz2 | -2.61 (active)
8 | GCCUACAAUCGAGACAGUUTT against Sgca | 1.15
9 | GGCCACAAAGACUCUGUGATT against Aamp | -2.25 (active)
10 | GGUGGAGAUCCGAAAGCAUTT against Ltk | 0.597
11 | GCCCGUGUGUAAGUGCAAATT against Wfikkn2 | 2.25 (active)
12 | GGGAUACUUUCUUCGAGGATT against Soga3 | -2.36 (active)
13 | GGAAGAAAGUGAAGAAGAGTT against Cdr1os | -0.387
14 | GGCUUUCUUUGCCAUGACCTT against Copg1 | -2.93 (active)
15 | CCGACUGCUCGUAAAUUCATT against Ndufa12 | 2.79 (active)
16 | GGACUGGUUCUUCAGAUCCTT against Depp1 | 3.31 (active)
17 | GGAAGAUAUUGCUGUUGGATT against Mbd4 | 0.823
18 | GCCCAUAUCGGAGAAGAUUTT against Cap2 | -1.97
19 | GGUGAUGGUGAACAAGAAATT against Lgals9 | -0.811
20 | GCUAACCAGUCAGUUGAUCTT against Mocs1 | -0.086
21 | GGUUGGUAGGAUGGACAAGTT against Rab11b | 2.45 (active)
22 | AGUGUAACUGCAGAAGCCUTT against Olfr207 | -1.3

Row | Sequence | z-score
23 | GUUCUUAUAUAGGAUUGUGTT against Xkr9 | -0.782
24 | GCAUCGUGCAGAAUUUUGCTT against Ephb1 | -1.04
25 | GCGUGAUUGACAACUGGUUTT against Cphx1 | 0.236
26 | GAGGGACUGUAAUGUUGACTT against Olfr560 | 0.0877
27 | GCUGUUGGUUUCUACUCACTT against Adam21 | -0.0536
28 | CCCUGCUGGUUGGUAAUCATT against F830005K03Rik | 0.548
29 | GCUGGUAAACAUAGGUGGCTT against C1qtnf4 | 2.18 (active)
30 | CCCGGUUCUUAGGUUUGUATT against Prr15l | 1
31 | GGUGUAAGAGCUUUGGCCUTT against Gm5420 | 2.35 (active)
32 | GGCAAUGUUUUUCUUGUUGTT against 9330132A10Rik | -1.12
33 | GGCCAUGGUUAAACCAUAUTT against Pdcl2 | 0.791
34 | GCCGAUUGUCCUAUCUCCATT against Spg7 | 1.63
35 | CGAGUUUGACCGGACCAUCTT against Ssna1 | 2.44 (active)
36 | GGAGUAUGCGUACCUGAAGTT against Nr0b2 | -0.903
37 | GGACCUCACAAUGAGUAUGTT against Thtpa | 1.23
38 | CGGAUCGGUGCGAGAAUAATT against Gpatch3 | 0.61
39 | GGAAAUAUAUGUCAUGUCATT against Nars | 2.37 (active)
40 | GCAUACCGGAUAAACUGAATT against Apoc1 | -0.916
41 | AAAAAUGUCGGAUUCCCAATT against Adgrf3 | -0.121
42 | GAAAGUUUACGGGAAAUCUTT against Klf13 | 2.04 (active)
43 | GCCUUUAAUCAACCCAAGATT against Scd1 | -0.728
44 | GGCAGUUUGUUAAUGAAUGTT against Pcsk1 | -0.901

Row | Sequence | z-score
45 | GGAGAAGGAUAGAGAUGGUTT against Phf5a | -1.84
46 | GGCAUACCGUAAAAGUGGCTT against Olfr73 | -1.95
47 | CCCACUGCCAAGUACAAUGTT against Dmwd | 1.44
48 | GGAGGAACCCUCAUUUUAGTT against Prxl2c | -0.897
49 | CGACCAGAUGAACUGGUGUTT against Smg9 | 0.929
50 | CGGAGUUCAGCAUUUACCCTT against Shld2 | 0.428
51 | GGAUGUCCUGAAAGAAAAATT against H2-M9 | 0.633
52 | GGUAACUGUUACACAAAUCTT against Tmem161b | -0.291
53 | GCAGUGAAGUCCAAGUUAGTT against Pold3 | -0.456
54 | CCGUUGGAGGUAAUUAGGATT against Dot1l | 0.463
55 | GGACCAGCUAAAUAUUAGUTT against Rgs2 | -0.315
56 | GGAGAGUGCUGUGAAGCCATT against Vegfb | -0.943
57 | GCAUUAAGCAAUGGCAUCATT against Cbfa2t2 | 0.21
58 | GGUUAUGGUUUUGUUGACUTT against Rbms1 | -0.606
59 | CCAUCCAGCUUUCAUUAAATT against Nckap1l | 0.508
60 | GGUACCUAGGAUGCUCUCATT against Ift140 | -2.23 (active)
61 | GGACCUGUGUGUUCUUUGATT against Amhr2 | -0.505
62 | CGGUUCUGGUGCAUUCACATT against Olfr242 | -2.06 (active)
63 | GGUGGUUAAAUGGUUUUAATT against Prkg2 | 1.98
64 | GGCAAAGUUGUCCUAAGGUTT against Rab27b | 2.54 (active)
65 | GGGAAACAAAAAGCAGAUATT against Ccdc47 | 0.325
66 | GGUGGAGACAGAAAUCCAATT against Amot | 0.23

Row | Sequence | z-score
67 | CCACCUAAUUUAUUGCUGUTT against Mafk | 0.745
68 | GCAAUGCAUGAAGACUCGUTT against Ecsit | 0.835
69 | GGCGGAUGAACAAAGUUGGTT against Polr1e | 0.0863
70 | CCUUUGGUGAAGCCUGGAUTT against Kiss1 | -0.0609
71 | GCUUUUUGAGUCUGAUUUATT against Dmgdh | 0.413
72 | GCAGUUUGUGGAUAUGUCATT against Treh | 0.604
73 | GCAUUGUGAGACUAACGUGTT against Dusp7 | 1.08
74 | GGUCAGGUUGCCAAGAAGGTT against Sbds | 1.59
75 | GGAAUGUGAAGAAGAAAUUTT against Dnttip2 | 2.03 (active)
76 | CCUUGCCAUAAGUGAUUUATT against Npffr2 | 0.876
77 | GGGCCAGAAGAAGAGUCGATT against Mllt6 | -0.304
78 | GGAGAAAGCUCAGCAUACATT against Usp3 | -0.484
79 | CCUUAGGAUAGAAACAAAGTT against Mypn | 1.01
80 | GCCUGCAUUGCAAAUGAAATT against Krtap13-1 | -0.257
81 | GGCUUGUUUCCAAAAUAGGTT against Rflna | 0.327
82 | GGUAGACUGUGAAAAUGACTT against Ldlr | -0.6
83 | CGCAGAGGUUUUACUUUAATT against Mycbpap | 1.52
84 | CGAACUUCAAGACUGUGAUTT against Cep95 | -0.248
85 | GAGAACCAGGCUAUGUCUGTT against Defa-rs10 | 0.623
86 | GCGGUUCGCUGUUUGUUUCTT against Zbtb11os1 | 2.54 (active)
87 | GCUUAGUGGUUCUUAUUUGTT against Olfr893 | -0.214
88 | GGUUGAAGAGCAUGAGAGCTT against A330041J22Rik | 1.01

Row | Sequence | z-score
89 | GGCAUUUAGUAAAACCCUUTT against Rnf144a | -2.43 (active)
90 | CCUUCCCUUAAAUGGAACCTT against Slc9a1 | 1.63
91 | GGUCAUUCACAAGUCCUUUTT against Serpinb6b | 0.863
92 | GGCAUGAGCUAUCAGGACUTT against Efcab6 | 1.37
93 | GGUGGUUUAACUGGAUAUUTT against Paip2b | -1.95
94 | GGACUGAUAUCAUUUCUGATT against Flacc1 | -1
95 | GGUGUGGGAUUUCUACACUTT against Sbf1 | 0.0854
96 | GCGAAUUGGAACAGCUGACTT against Sh3glb1 | -0.982
97 | GGAACCUACUGCUACAUCATT against Sftpc | 2.24 (active)
98 | GGAGCACAAUUCAAAUUCATT against Zbtb6 | 2.06 (active)
99 | GGUGAUUUCGGGUAACGAGTT against Ddr1 | -2.17 (active)
100 | GCAUCCUCUCACUCUCAAUTT against Grin2a | 2.37 (active)
101 | CCCUGUACCUAGCUCAAGATT against Ecel1 | -0.693
102 | GGAUGCAGUACGAAAUUCUTT against Psmd1 | -2.93 (active)
103 | CGACCUGUUCGCCAUCAAATT against Scaf1 | 0.511
104 | GCAAACGACGAAAGUCCAATT against Usp49 | -1.63
105 | CGAGCAAUGUUAAAAAUGATT against Slain2 | -0.993
106 | CCUUAGUAACAGCACUAGCTT against Lrfn2 | -0.228
107 | UUGUGACCAAUUUCUGAAUTT against Pgbd1 | -0.594
108 | GCACAUUCAGAUGAGGACUTT against Rnf6 | -1.05

Source: PubChem BioAssay AID1508600 (Functional Genomics Laboratory (NCATS/FGL), 2020)
